Laboratory results from PubChem BioAssay (NCATS).
Where “and” joins values, the source holds several entries; their conditions need not be identical. Identical values can stand only once. Inconclusive results are not listed. A structure can be active in one record and inactive in another. Calls of active or inactive are those of the source. Unless noted, calls come from the whole dose curve; as a rule, active = well fitted curve in the direction sought with a large enough effect; inconclusive = small, poorly fitted or top-dose-only effect, or another doubt; inactive = no such curve, though single readings can be large; an effect the other way counts as inactive or inconclusive.

How the values were obtained:
[1] = target: Cellular tumor antigen p53 (Homo sapiens) (UniProt P04637); test: Primary qHTS for small molecule compounds that upregulate eGFP-tagged delta133p53alpha (in N-terminal) cells. (AID 2060322); conditions: NCI-H358 eGFP-delta133p53alpha fluorescence, 24 h; activation: stronger effect = higher value; note: nearly all actives have a fitted effect of over 75% in size; note: potency is the fitted concentration of half-maximal effect;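 for activation: cells pre-induced with doxycycline then dosed without doxycycline; series mostly up to about 56 µM; 0% = DMSO vehicle and 100% = reference activator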
Cellular tumor antigen p53 (Homo sapiens), sequence (P04637 whole entry, looked up): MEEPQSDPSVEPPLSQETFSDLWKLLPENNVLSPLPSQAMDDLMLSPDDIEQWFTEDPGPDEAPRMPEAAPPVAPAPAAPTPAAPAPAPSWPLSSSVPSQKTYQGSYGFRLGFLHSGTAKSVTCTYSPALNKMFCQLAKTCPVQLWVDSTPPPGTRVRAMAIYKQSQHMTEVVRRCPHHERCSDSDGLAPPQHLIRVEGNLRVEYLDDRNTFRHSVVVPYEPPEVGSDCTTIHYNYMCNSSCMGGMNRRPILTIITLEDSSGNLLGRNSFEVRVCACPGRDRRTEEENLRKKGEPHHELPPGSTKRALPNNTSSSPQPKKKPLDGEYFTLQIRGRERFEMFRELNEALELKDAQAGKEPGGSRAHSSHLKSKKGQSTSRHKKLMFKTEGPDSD
Method in brief: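 NCI-H358 cells pre-induced 24 h with 10 ng/ml doxycycline for eGFP-delta133p53alpha, plated dox-free and exposed 24 h at 37C to titrated compounds. Fixed, Hoechst-stained; gated GFP peak intensity by laser scanning cytometry, normalized to DMSO (0%) and 57.5 uM 5-azacytidine (100%).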

[2] = target: Aldehyde dehydrogenase, mitochondrial (Homo sapiens) (UniProt P05091); test: qHTS for Inhibitors of the Aldehyde Dehydrogenase Family (ALDH2) Validation screens (AID 2061302; active = well fitted inhibition curve with a large enough effect; title and protocol of this record describe different tests;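 note: plate controls were DMSO vehicle for no effect and maximal DPI positive control response for full effect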)
[3] = target: Aldehyde dehydrogenase, mitochondrial (Homo sapiens) (UniProt P05091); test: qHTS for Inhibitors of the Aldehyde Dehydrogenase Family (ALDH2) Primary screen (AID 2061308);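 note: plate controls were vehicle for no effect and reference inhibitor for full effect; nearly all actives have a fitted effect of over 55% in size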
[4] = target: Retinaldehyde dehydrogenase 3 (Homo sapiens) (UniProt P47895); test: qHTS for Inhibitors of the Aldehyde Dehydrogenase Family (ALDH1A3) Validation screen (AID 2061312); note: % is set by controls: 0 for no effect and ±100 for the full control effect; nearly all actives have a fitted effect of over 45% in size
[5] = target: Retinaldehyde dehydrogenase 3 (Homo sapiens) (UniProt P47895); test: qHTS for Inhibitors of the Aldehyde Dehydrogenase Family (ALDH1A3) Primary screen (AID 2061315);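 note: plate controls were DMSO vehicle for no effect and reference inhibitor for full effect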
[6] = BET inhibitor-based combinations targeting novel dependencies in MECOM-rearranged (r) AML: SET-2 cell line (AID 2202231); conditions: SET-2 AML cells viability, CellTiter-Glo luminescence, 48 h; viability: stronger effect = lower value, concentration not given here; note: nearly all actives have a fitted effect of over 35% in size; note: potency is the fitted concentration of half-maximal effect;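 for viability: plate controls were DMSO treated cells for no effect and wells without cells for full effect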
Method in brief: (§1)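 Readout: CellTiter-Glo luminescence. Exposure: 48 h, 11 concentrations, 500 cells/well. Metric: AUC and within-line Z-AUC after DMSO/empty-well normalization.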

[7] = BET inhibitor-based combinations targeting novel dependencies in MECOM-rearranged (r) AML: OCI-AML3 cell line (AID 2202232); conditions: Potency: OCI-AML3 viability; note: nearly all actives have a fitted effect of over 35% in size; note: potency is the fitted concentration of half-maximal effect
Method in brief: as §1

[8] = BET inhibitor-based combinations targeting novel dependencies in MECOM-rearranged (r) AML: HNT-34 cell line (AID 2202234); note: potency is the fitted concentration of half-maximal effect; nearly all actives have a fitted effect of over 35% in size
Method in brief: (§2)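 Seeding density was 500 cells/well, and drug exposure lasted 48 hr under standard culture conditions. Read-out used CellTiter-Glo reagent with a 15 min room-temperature incubation before luminescence measurement; AUC and Z-AUC summarize the normalized responses.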

[9] = BET inhibitor-based combinations targeting novel dependencies in MECOM-rearranged (r) AML: AML-191 cell line (AID 2202236; note: nearly all actives have a fitted effect of over 35% in size; note: potency is the fitted concentration of half-maximal effect)
Method in brief: as §1

[10] = BET inhibitor-based combinations targeting novel dependencies in MECOM-rearranged (r) AML: AML-194 cell line (AID 2202237; note: nearly all actives have a fitted effect of over 40% in size; note: potency is the fitted concentration of half-maximal effect)
Method in brief: as §1

[11] = BET inhibitor-based combinations targeting novel dependencies in MECOM-rearranged (r) AML: UCSD-AML1 cell line (AID 2202235); note: nearly all actives have a fitted effect of over 40% in size; note: potency is the fitted concentration of half-maximal effect
Method in brief: as §2

[12] = BET inhibitor-based combinations targeting novel dependencies in MECOM-rearranged (r) AML: MV-4-11 cell line (AID 2202233); note: potency is the fitted concentration of half-maximal effect; nearly all actives have a fitted effect of over 45% in size
Method in brief: as §2

[13] = target: Cellular tumor antigen p53 (Homo sapiens) (UniProt P04637); test: Primary qHTS for small molecule compounds that upregulate eGFP-tagged delta133p53alpha (in C-terminal) cells. (AID 2060324);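 note: 0% = DMSO wells and 100% = 57.5 µM 5-azacytidine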
Method in brief: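 Readout: filtered GFP peak intensity of gated cells (laser scanning cytometer), normalized plate-wise to intraplate controls, DMSO wells = 0% activity. Cells: NCI-H358 D133p53a-eGFP, dox 100 ng/ml 24 h beforehand, then compound 24 h, 37 °C.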

COC(=O)[C@H]1[C@H]2C[C@@H]3c4[nH]c5cc(OC)ccc5c4CCN3C[C@H]2C[C@@H](OC(=O)c2cc(OC)c(OC)c(OC)c2)[C@@H]1OC
inactive: activation [1] -18% | Potency [2] | Potency [3] | Potency [4] | Potency [5]
active: Potency [1] 27.6 µM

Cc1cc(Nc2ncc(Cl)c(Nc3ccccc3S(=O)(=O)C(C)C)n2)c(OC(C)C)cc1C1CCNCC1
active: Potency [1] 7.57 µM | Potency [6] 23.5 µM | Potency [7] 9.34 µM | Potency [8] 6.61 µM | Potency [9] 16.6 µM | Potency [10] 9.34 µM
inactive: activation [1] 21.6% | Potency [3] | Potency [5]

CN1C[C@H](C(=O)N[C@]2(C)O[C@@]3(O)[C@@H]4CCCN4C(=O)[C@H](Cc4ccccc4)N3C2=O)C[C@@H]2c3cccc4[nH]cc(c34)C[C@H]21
inactive: activation [1] 7.67% | Potency [2]
active: Potency [1] 24.6 µM

Cn1c(=O)c(-c2c(Cl)cccc2Cl)cc2cnc(Nc3cccc(C(=O)O)c3)nc21
active: Potency [1] 12 µM | Potency [7] 0.235 µM
inactive: activation [1] 29.6% | Potency [3] | Potency [4] | Potency [5] | viability [6] 116% | Potency [11] | Potency [9] | Potency [10]

Nc1nc(NCCNc2ncc(-n3ccnc3)c(-c3ccc(Cl)cc3Cl)n2)ccc1[N+](=O)[O-]
inactive: activation [1] -14% | Potency [3] | Potency [5] | viability [6] 116% | Potency [7] | Potency [10]
active: Potency [1] 8.49 µM | Potency [12] 8.33 µM | Potency [8] 4.17 µM

CCCC(C(=O)OCCN(CC)CC)(c1ccccc1)c1ccccc1
inactive: activation [1] -51.2% | Potency [2] | Potency [4]
active: Potency [1] 34.7 µM

c1ccc2c(CCNc3ccc(Nc4ccncc4)cc3)c[nH]c2c1
inactive: activation [1] -5.73% | Potency [3] | Potency [4] | Potency [5]
active: Potency [1] 30.6 µM | Potency [6] 10.5 µM | Potency [7] 1.32 µM | Potency [12] 0.934 µM | Potency [8] 2.95 µM | Potency [11] 3.72 µM | Potency [9] 10.5 µM | Potency [10] 3.32 µM

Oc1ccc(-c2nc(-c3ccc(F)cc3)c(-c3ccncc3)[nH]2)cc1
active: Potency [1] 38.5 µM | Potency [12] 18.6 µM
inactive: activation [1] 9.98% and -12.3% | Potency [13] | Potency [2] | Potency [4]

CN(C[C@@H]1COCCO1)S(=O)(=O)Nc1ccc2ccc3ncc(-c4cnn(C)c4)cc3c(=O)c2c1
inactive: activation [1] -1.43% | Potency [3] | Potency [4] | Potency [5]
active: Potency [1] 8.63 µM | Potency [12] 0.417 µM | Potency [8] 3.32 µM | Potency [11] 5.9 µM | Potency [9] 6.61 µM
